# Measured values as given in PubChem BioAssay (NCATS).
# Records with an inconclusive call do not appear. A number with no mark means an inactive call. Activity calls are given as the source filed them. The call rests on the fitted dose curve; in most records, active means well fitted inhibition curve with a large enough effect; inconclusive means small, poorly fitted or top-dose-only effect; inactive means flat fitted curve, though single readings scatter.
# Tested on: Zika virus NS2B-NS3 protease
# Assay: Primary screen GU AMC qHTS for Zika virus inhibitors (AID 1347154);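 further: 0% = no-inhibitor control and -100% = no-enzyme control; nearly all actives have a fitted effect of over 70% in size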
# Conditions: Zika NS2B-NS3 unlinked protease, AMC fluorogenic substrate; series mostly up to 54.1 µM; activity change, negative = inhibition: at the top concentration
# Procedure, shortened: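 Unlinked Zika NS2B hydrophilic domain/NS3 protease domain noncovalent complex (25 nM final) in 10 mM Tris-HCl pH 8.0, 0.01% Tween 20, with AMC peptide substrate. Fluorescence (ex 340, em 450 nm) change over 15 min, room temperature; percent inhibition fitted to 4-parameter Hill equation.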
Compound,"activity change, negative = inhibition",Potency
CC(=O)Oc1cccc(O)c1,-1.48%,
COC(=O)c1ccccc1C(=O)c1ccc(OCCN2CCCCC2)cc1,5.9%,
NS(=O)(=O)c1cc(-c2nn[nH]n2)c(NCc2cccs2)cc1Cl,-11.4%,
O=C(CN1CCNCC1)NC1CCCCC1,-0.678%,
CC(C)(C)NCC(O)COc1cccc2c1CCC(=O)N2 (configuration not stated),-0.679%,
CCN(CC)S(=O)(=O)c1ccc(C(=O)O)cc1,5.45%,
O=C(NCCCN1CCOCC1)c1ccc(Cl)cc1,0.465%,
CN1C(=O)CC(c2ccccc2)C1=O (configuration not stated),4.02%,
CCc1cccc(CC)c1NC(=O)CN(CC(=O)O)CC(=O)O,2.38%,
CC(=O)Nc1ccccc1,-2.51%,
CC(C)=CCC[C@@](C)(O)[C@H]1CC=C(C)CC1,0.714%,
CCCCCCCC(=O)OCC(COC(=O)CCCCCCC)OC(=O)CCCCCCC,-5.21%,
O=S1(=O)OC(c2ccc(O)cc2)(c2ccc(O)cc2)c2ccccc21,-5.61%,
NC(=O)NC1NC(=O)NC1=O (configuration not stated),-2.17%,
COc1ccc(-c2cc(=O)c3c(O)cc(O[C@@H]4O[C@H](CO[C@@H]5O[C@@H](C)[C@H](O)[C@@H](O)[C@H]5O)[C@@H](O)[C@H](O)[C@H]4O)cc3o2)cc1O,-8.67%,
Cn1c([N+](=O)[O-])cnc1COC(N)=O,-0.989%,
O=C(O)c1ccc(OCCCOc2ccc(C(=O)O)cc2)cc1,-0.954%,
CC(C)CCOC(=O)c1ccc(N(C)C)cc1,-5.3%,
CN[C@@H]1[C@@H](O)[C@@H](O[C@@H]2[C@H](O)[C@H](O[C@H]3OC(CN)=CC[C@H]3N)[C@@H](N)C[C@H]2N)OCC1(C)O (some centres not stated),-0.839%,

Compound,"activity change, negative = inhibition",Potency
O=C(O)c1ccc[n+]([O-])c1,-3.9%,
CCOc1ccc(C(=O)OCCN(CC)CC)cc1,-2.57%,
NC(=O)CCCCC1CCSS1 (configuration not stated),-0.541%,
COc1ccc2cc(CCC(C)=O)ccc2c1,-0.581%,
CC(=O)OCC(COC(C)=O)OC(C)=O,-0.381%,
CC(C)(C)C(=O)OCOC(=O)[C@@H]1N2C(=O)[C@@H](NC(=O)[C@H](N)c3ccccc3)[C@H]2SC1(C)C,-7.49%,
NNC(=O)CP(=O)(c1ccccc1)c1ccccc1,-8.46%,
NNc1nnc(NN)c2ccccc12,-9.1%,
CC(=O)Nc1ccc(OCCOCCOc2ccc(NC(C)=O)cc2)cc1,6.29%,
O=c1[nH]cnc2nc[nH]c12,-4.47%,
C/C=C1\[C@H]2C=C(C)C[C@]1(N)c1ccc(=O)[nH]c1C2,4.65%,
C[C@]1(Cn2ccnn2)[C@H](C(=O)O)N2C(=O)C[C@H]2S1(=O)=O,-6.63%,
O=c1[nH]c2cc(C(F)(F)F)c(N3CCOCC3)cc2n(CP(=O)(O)O)c1=O,,inactive
CCCCCCCC(=O)OCC(O)CO (configuration not stated),0.755%,
CN/C(=C\[N+](=O)[O-])NCCSCc1csc(CN(C)C)n1,-6.35%,
Cc1c(I)c(=O)n(-c2ccccc2)n1C,-0.609%,
CC[N+](C)(CC)CCOC(=O)C1c2ccccc2Oc2ccccc21,-2.52%,
N[C@@H](Cc1ccc(O)cc1)C(=O)O,5.3% [at 6.83 µM],
